Values joined by “and” are separate entries in the source; they are usually repeats but may differ in a detail not shown here. Equal entries are not always repeated. Results filed as inconclusive are left out. Where a call stands in place of a potency, no number is given. Some structures have more than one record in an assay (separate samples or runs), and their calls can disagree. Active and inactive are the calls of the source. Unless noted, calls follow the shape of the full dose curve.
How the values were obtained:
[1] = Nuclear factor erythroid 2-related factor 2/antioxidant responsive element (Nrf2/ARE) small molecule agonists: qHTS cell viability counter screen in human keratinocytes (AID 1919968; active = well fitted curve in the direction sought with a large enough effect in the repeat runs; an effect the other way counts as inactive or inconclusive; also: nearly all actives have a fitted effect of over 55% in size; also: potency is read from the fitted curve at half-maximal effect)
Procedure, shortened: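 KeratinoSens cells (HaCaT keratinocytes stably carrying an ARE-luciferase reporter) were seeded at 1,500 cells/well and rested 5 h at 37 C/5% CO2. They were then exposed to compounds in DMSO for 23 h. Viability was read by CellTiter-Fluor fluorescence after 1 h.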

[2] = Nuclear factor erythroid 2-related factor 2/antioxidant responsive element (Nrf2/ARE) small molecule agonists: luciferase reporter gene qHTS assay in human keratinocytes (AID 1919969); also: nearly all actives have a fitted effect of over 35% in size; also: potency is read from the fitted curve at half-maximal effect
[3] = biological target: Gonadotropin-releasing hormone receptor (Homo sapiens) (UniProt P30968); test: Human gonadotropin-releasing hormone receptor (GnRHR) small molecule agonists, calcium flux assay in GnRHR-HEK293 cells (AID 1920063); also: nearly all actives have a fitted effect of over 35% in size
Sequence of Gonadotropin-releasing hormone receptor (Homo sapiens) (P30968 whole entry, looked up): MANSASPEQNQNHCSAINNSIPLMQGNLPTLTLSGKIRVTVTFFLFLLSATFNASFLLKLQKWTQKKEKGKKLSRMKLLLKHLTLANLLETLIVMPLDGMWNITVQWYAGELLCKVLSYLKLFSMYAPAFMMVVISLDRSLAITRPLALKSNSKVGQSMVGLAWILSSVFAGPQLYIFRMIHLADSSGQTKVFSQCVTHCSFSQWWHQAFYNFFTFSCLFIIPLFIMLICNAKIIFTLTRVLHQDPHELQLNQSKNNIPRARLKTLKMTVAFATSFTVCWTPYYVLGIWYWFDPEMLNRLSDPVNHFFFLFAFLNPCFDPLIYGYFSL
Procedure, shortened: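 HEK293 cells stably expressing human GnRHR were plated 18 h at 37 °C, loaded with calcium dye 1 h at 37 °C, then given compound in agonist mode; fluorescence (Ex/Em 480/540) read kinetically for 3 min at 1 s intervals.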

[4] = biological target: KiSS-1 receptor (Homo sapiens) (UniProt Q969F8); test: Human kisspeptin (KISS1R) small molecule agonists, calcium flux assay in KISS1R-HEK293 cells (AID 1920064; active = well fitted curve in the direction sought with a large enough effect in the repeat runs; an effect the other way counts as inactive or inconclusive)
Sequence of KiSS-1 receptor (Homo sapiens) (Q969F8 whole entry, looked up): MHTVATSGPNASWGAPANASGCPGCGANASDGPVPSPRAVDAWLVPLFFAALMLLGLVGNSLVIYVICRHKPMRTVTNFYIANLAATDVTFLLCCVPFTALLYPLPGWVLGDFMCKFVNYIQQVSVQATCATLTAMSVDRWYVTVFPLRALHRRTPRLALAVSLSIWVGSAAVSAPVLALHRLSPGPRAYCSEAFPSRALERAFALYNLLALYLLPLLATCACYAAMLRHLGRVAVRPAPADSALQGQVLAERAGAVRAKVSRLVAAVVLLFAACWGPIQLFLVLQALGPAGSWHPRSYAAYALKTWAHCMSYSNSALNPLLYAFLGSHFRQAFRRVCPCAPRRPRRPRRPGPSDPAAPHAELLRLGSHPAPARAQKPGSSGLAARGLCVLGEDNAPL
Procedure, shortened: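 HEK293 cells stably expressing human KISS1R were plated 18 h at 37 °C, loaded with calcium dye for 1 h at 37 °C, then given compound by pin tool. Fluorescence (Ex/Em 480/540) was read kinetically for 3 min.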

[5] = G protein-coupled receptor (GPCR) small molecule agonists, calcium flux assay: HEK293 wild type cell line counter screen (AID 1920065)
Procedure, shortened: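 Cells were plated and cultured 18 h at 37 C/5% CO2, then loaded with calcium dye for 1 h at 37 C. Compounds in DMSO were pin-transferred in agonist mode, and fluorescence (Ex/Em 480/540) was read kinetically for 3 min at 1 s intervals.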

[6] = p53 small molecule agonists, cell-based qHTS assay with human liver microsomes (AID 1963577);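 also: p53 response element beta-lactamase reporter cells with liver microsomes plus NADPH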
Procedure, shortened: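 In this qHTS, p53 response-element beta-lactamase cells receive test compound together with a microsome/NADPH activating system (0.5 mg/mL final each) and are incubated 16 h at 37 C before LiveBLAzer fluorescence detection.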

[7] = p53 small molecule agonists, cell-based qHTS assay with rat liver microsomes (AID 1963578)
Procedure, shortened: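 Agonist mode in p53RE-bla reporter cells, with compounds co-incubated 16 h at 37 C alongside 0.5 mg/mL rat liver microsomes and 0.5 mg/mL NADPH (final), followed by a 2 h LiveBLAzer detection step.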

[8] = p53 small molecule agonists, cell-based qHTS assay with human liver microsomes: qHTS cell viability counter screen (AID 1963579); also: nearly all actives have a fitted effect of over 45% in size
Procedure, shortened: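 Metabolically activated exposure: compounds, human liver microsomes and NADPH (0.5 mg/mL final apiece) were added to p53RE-bla cells seeded 5 h earlier, left 16 h at 37 C, and then assessed for viability by CellTiter-Glo luminescence.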

[9] = p53 small molecule agonists, cell-based qHTS assay with rat liver microsomes: qHTS cell viability counter screen (AID 1963580); also: nearly all actives have a fitted effect of over 45% in size; also: potency is read from the fitted curve at half-maximal effect
Procedure, shortened: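 p53RE-bla HCT-116 cells were exposed 16 h at 37 C to compounds with rat liver microsomes (0.5 mg/mL) and NADPH (0.5 mg/mL). Viability was measured in the same wells as ATP content by CellTiter-Glo luminescence.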

[10] = p53 small molecule agonists, cell-based qHTS assay: qHTS cell viability counter screen (AID 1963581); also: nearly all actives have a fitted effect of over 45% in size
Procedure, shortened: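 p53RE-bla HCT-116 cells were exposed to compounds for 16 h at 37 C; after the beta-lactamase FRET read in the same wells, CellTiter-Glo was added and luminescence (intracellular ATP) read after 30 min at room temperature.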

[11] = p53 small molecule agonists, cell-based qHTS assay (AID 1963582; active = well fitted activation curve with a large enough effect in the signal ratio in the repeat runs, not every such curve was filed as active; the % refers to the signal ratio)
Procedure, shortened: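 p53RE-bla beta-lactamase reporter cells rested 5 h at 37 C/5% CO2, then received compounds in DMSO by pin transfer and were incubated 16 h at 37 C. LiveBLAzer B/G FRET substrate was loaded for 2 h at room temperature before fluorescence reading.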

[12] = biological target: 5-hydroxytryptamine receptor 2A (Homo sapiens) (UniProt P28223); test: 5-hydroxytryptamine receptor 2A (HTR2A) small molecule agonists, cell-based qHTS assay (AID 1963587); also: nearly all actives have a fitted effect of over 30% in size
Sequence of 5-hydroxytryptamine receptor 2A (Homo sapiens) (P28223 whole entry, looked up): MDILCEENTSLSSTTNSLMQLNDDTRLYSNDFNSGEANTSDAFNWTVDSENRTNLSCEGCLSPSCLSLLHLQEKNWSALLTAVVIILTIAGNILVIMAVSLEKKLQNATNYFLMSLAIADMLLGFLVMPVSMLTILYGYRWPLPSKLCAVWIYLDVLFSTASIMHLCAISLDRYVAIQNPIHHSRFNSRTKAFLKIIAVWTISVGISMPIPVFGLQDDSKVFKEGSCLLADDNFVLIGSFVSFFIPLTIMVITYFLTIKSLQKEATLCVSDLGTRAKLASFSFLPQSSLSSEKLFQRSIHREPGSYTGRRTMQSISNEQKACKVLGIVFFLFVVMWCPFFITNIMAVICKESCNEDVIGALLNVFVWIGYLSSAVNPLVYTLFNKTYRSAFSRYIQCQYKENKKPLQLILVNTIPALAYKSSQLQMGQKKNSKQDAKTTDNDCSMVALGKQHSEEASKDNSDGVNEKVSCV
Procedure, shortened: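 CHO cells stably expressing human HTR2A, plated 18 h, loaded with calcium dye 1 h at 37 C. Agonist mode: compounds added and intracellular calcium fluorescence recorded kinetically for 2 min at 1 sec intervals.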

[13] = biological target: Muscarinic acetylcholine receptor M1 (Homo sapiens) (UniProt P11229); test: Cholinergic receptor muscarinic 1 (CHRM1) small molecule antagonists, cell-based qHTS assay (AID 1963588); also: nearly all actives have a fitted effect of over 40% in size; also: potency is read from the fitted curve at half-maximal effect
Sequence of Muscarinic acetylcholine receptor M1 (Homo sapiens) (P11229 whole entry, looked up): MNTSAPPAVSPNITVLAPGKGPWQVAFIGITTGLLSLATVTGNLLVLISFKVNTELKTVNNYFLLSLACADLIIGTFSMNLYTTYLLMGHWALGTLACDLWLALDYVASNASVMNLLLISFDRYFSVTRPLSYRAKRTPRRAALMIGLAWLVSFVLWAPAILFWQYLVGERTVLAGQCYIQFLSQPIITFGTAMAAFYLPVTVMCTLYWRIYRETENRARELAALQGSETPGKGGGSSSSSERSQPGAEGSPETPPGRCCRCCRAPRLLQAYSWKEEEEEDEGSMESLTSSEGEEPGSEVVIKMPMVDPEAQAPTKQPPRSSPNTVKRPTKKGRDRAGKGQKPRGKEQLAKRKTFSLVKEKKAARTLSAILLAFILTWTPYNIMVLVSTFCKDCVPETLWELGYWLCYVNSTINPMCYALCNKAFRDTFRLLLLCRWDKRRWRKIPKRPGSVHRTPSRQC
Procedure, shortened: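 CHRM1-CHO calcium-flux assay, antagonist mode. Cells were seeded 18 h, dye-loaded 1 h at 37 C and given compound for 5 min at RT, then acetylcholine was added at 50nM. FDSS fluorescence was read 3 min; 15 concentrations, three runs.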

[14] = biological target: Muscarinic acetylcholine receptor M1 (Homo sapiens) (UniProt P11229); test: Cholinergic receptor muscarinic 1 (CHRM1) small molecule agonists, cell-based qHTS assay (AID 1963589); also: nearly all actives have a fitted effect of over 35% in size
Procedure, shortened: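 CHO cells stably expressing human CHRM1, seeded 18 h at 37 C/5% CO2, dye-loaded 1 h at 37 C, then given compound in agonist mode; intracellular calcium fluorescence read kinetically at 1 s intervals. Fifteen concentrations, three independent runs.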

[15] = cAMP Responsive Elements (CRE) small molecule agonists, cell-based qHTS assay (AID 1963590)
Procedure, shortened: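 CRE-bla HEK 293T cells in DMEM with 10% dialyzed FBS, NEAA, pyruvate and 25 mM HEPES were plated 18 h at 37 C/5% CO2, then exposed to compounds in DMSO for 3 h before LiveBLAzer B/G FRET substrate addition.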

[16] = cAMP Responsive Elements (CRE) small molecule antagonists, cell-based qHTS assay (AID 1963591; active = well fitted inhibition curve with a large enough effect in the signal ratio in the repeat runs, not every such curve was filed as active; the % refers to the signal ratio)
Procedure, shortened: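 CRE-bla HEK293T cells were plated 18 h at 37 °C/5% CO2, pinned with compound in DMSO, then stimulated with NKH477 at 0.25 uM final for 3 h. LiveBLAzer B/G FRET substrate was added and plates incubated 2 h at room temperature.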

[17] = biological target: Beta-2 adrenergic receptor (Homo sapiens) (UniProt P07550); test: Adrenergic beta2 receptor (ADRB2) small molecule antagonists, cell-based qHTS assay (AID 1963592); also: series mostly up to about 92 µM; nearly all actives have a fitted effect of over 50% in size
Sequence of Beta-2 adrenergic receptor (Homo sapiens) (P07550 whole entry, looked up): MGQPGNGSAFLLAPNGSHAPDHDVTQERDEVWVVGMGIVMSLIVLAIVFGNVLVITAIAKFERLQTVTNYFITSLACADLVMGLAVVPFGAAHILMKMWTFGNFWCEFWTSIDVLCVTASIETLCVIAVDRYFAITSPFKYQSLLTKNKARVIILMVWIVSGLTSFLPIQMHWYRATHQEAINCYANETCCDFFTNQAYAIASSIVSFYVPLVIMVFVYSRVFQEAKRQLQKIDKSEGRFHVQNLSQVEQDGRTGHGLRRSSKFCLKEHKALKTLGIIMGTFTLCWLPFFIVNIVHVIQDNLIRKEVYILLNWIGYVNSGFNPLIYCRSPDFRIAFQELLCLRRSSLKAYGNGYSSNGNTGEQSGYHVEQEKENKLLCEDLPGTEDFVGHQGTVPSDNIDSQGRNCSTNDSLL
Procedure, shortened: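 Cells (CHO, stable ADRB2 overexpression) incubated 18-20hr at 37C; compounds added from DMSO; agonist mix (1nM isoproterenol, 100uM IBMX, 25uM Ro-20-1724) added; 0.5hr RT; d2-cAMP and anti-cAMP-cryptate added; 1hr RT; 665/615 nm read.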

[18] = biological target: D(2) dopamine receptor (Homo sapiens) (UniProt P14416); test: Dopamine D2 receptor (DRD2) small molecule antagonists, cell-based qHTS assay (AID 1963595; active = well fitted inhibition curve with a large enough effect in the signal ratio in the repeat runs, with a control signal flat; the % refers to the signal ratio)
Sequence of D(2) dopamine receptor (Homo sapiens) (P14416 whole entry, looked up): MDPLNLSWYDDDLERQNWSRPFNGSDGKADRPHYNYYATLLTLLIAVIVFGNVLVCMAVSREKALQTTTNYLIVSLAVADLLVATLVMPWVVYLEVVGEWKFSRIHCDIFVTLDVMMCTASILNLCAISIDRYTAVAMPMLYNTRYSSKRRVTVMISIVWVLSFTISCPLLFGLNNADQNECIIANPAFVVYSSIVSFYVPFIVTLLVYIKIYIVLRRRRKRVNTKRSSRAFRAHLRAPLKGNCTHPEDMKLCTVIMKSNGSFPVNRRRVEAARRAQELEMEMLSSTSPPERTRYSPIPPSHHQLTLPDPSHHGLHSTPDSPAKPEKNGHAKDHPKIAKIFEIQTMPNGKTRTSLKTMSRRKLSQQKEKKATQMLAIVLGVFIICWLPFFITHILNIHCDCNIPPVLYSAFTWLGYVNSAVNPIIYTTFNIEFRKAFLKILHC
Procedure, shortened: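 Antagonist mode in DRD2-HEK293 cells: after compound addition with 0.1 mM Ro20-1724, cells received quinpirole (12 nM) and NKH477 (200 nM) for 30 min at room temperature; HTRF cAMP read after 1 h detection.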

[19] = biological target: D(2) dopamine receptor (Homo sapiens) (UniProt P14416); test: Dopamine D2 receptor (DRD2) small molecule agonists, cell-based qHTS assay (AID 1963594); also: nearly all actives have a fitted effect of over 35% in size
Procedure, shortened: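 HEK293 cells stably expressing human DRD2, pre-treated with PDE inhibitor Ro20-1724 (0.1 mM final) and compound 10 min at room temperature, then stimulated with NKH477 (200nM […]) for 30 min. cAMP read by HTRF (665/620 nm).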

Row | SMILES | Potency [1] | Potency [2] | Potency [3] | Potency [4] | Potency [5] | Potency [6] | Potency [7] | Potency [8] | Potency [9] | Potency [10] | Potency [11] | Potency [12] | Potency [13] | Potency [14] | Potency [15] | Potency [16] | Potency [17] | Potency [18] | Potency [19]
1 | N#Cc1ccccc1Cl | inactive | inactive | inactive | inactive | inactive | inactive | inactive | inactive | inactive | inactive | inactive | inactive | inactive | inactive | inactive | inactive | inactive | inactive | –
2 | CCN(C)N=O | inactive | inactive | inactive | inactive | inactive | inactive | inactive | inactive | inactive | inactive | inactive | – | – | inactive | inactive | inactive | inactive | inactive | inactive
3 | Cc1cccc(C)c1N | inactive | inactive | inactive | inactive | inactive | inactive | inactive | inactive | inactive | inactive | inactive | inactive | inactive | inactive | inactive | inactive | inactive | inactive | inactive
4 | CC(Oc1ccc(Cl)cc1Cl)C(=O)O (centres undefined) | inactive | inactive | inactive | inactive | inactive | inactive | inactive | inactive | inactive | inactive | inactive | inactive | inactive | inactive | – | – | inactive | inactive | inactive
5 | O=C(NCO)NCO | inactive | inactive | inactive | inactive | inactive | inactive | inactive | inactive | inactive | inactive | inactive | inactive | inactive | inactive | inactive | inactive | inactive | inactive | inactive
6 | CCC(=O)O[C@@H]1C=C2CCC3C(CCC4(C)C3CC[C@@H]4OC(=O)CC)C2CC1 (some centres undefined) | inactive | inactive | inactive | inactive | inactive | inactive | inactive | inactive | inactive | inactive | inactive | inactive | inactive | inactive | inactive | inactive | – | inactive | inactive
7 | C#C[C@]1(O)CC[C@H]2[C@@H]3CCC4=CC(=O)CC[C@]4(C)[C@H]3CC[C@@]21C | inactive | inactive | inactive | inactive | inactive | inactive | inactive | inactive | inactive | inactive | inactive | – | – | – | inactive | inactive | inactive | – | inactive
8 | COc1ccc(C=O)cc1OC | inactive | 69.3 µM (active) and inactive | inactive | inactive | inactive | inactive | inactive | inactive | inactive | inactive | inactive | inactive | inactive | inactive | inactive | inactive | – | inactive | –
9 | O=C(O)c1ccc(=O)[nH]c1 | inactive | inactive | inactive | inactive | inactive | inactive | inactive | inactive | inactive | inactive | inactive | inactive | inactive | inactive | inactive | inactive | inactive | inactive | inactive
10 | CCCCCCCCCc1ccc(O)cc1 | 27.6 µM (active) | inactive | inactive | inactive | inactive | inactive | inactive | inactive | inactive and 40.8 µM (active) | inactive | inactive | – | – | – | – | inactive | inactive | inactive | inactive
11 | C[C@]12CC[C@H]3[C@@H](CCC4=CC(=O)CC[C@@H]43)[C@@H]1CC[C@@H]2O | inactive | inactive | inactive | inactive | inactive | inactive | inactive | inactive | inactive | inactive | inactive | – | – | – | – | inactive | inactive | inactive | inactive
12 | CC(C)c1cccc(C(C)C)c1O | inactive | inactive | inactive | inactive | inactive | inactive | inactive | inactive | inactive | inactive | inactive | – | – | – | inactive | inactive | inactive | inactive | inactive
13 | CCC(=O)O[C@H]1CC[C@H]2[C@@H]3CCC4=CC(=O)CC[C@]4(C)[C@H]3CC[C@]12C | inactive | inactive | inactive | inactive | inactive | inactive | inactive | inactive | inactive | inactive | inactive | inactive | 5.3 µM (active) and 4.6 µM (active) | inactive | – | – | inactive | inactive | inactive
14 | ClCCOCCCl | inactive | inactive | inactive | inactive | inactive | inactive | inactive | inactive | inactive | inactive | inactive | inactive | inactive | inactive | inactive | inactive | inactive | inactive | inactive
15 | [N-]=[N+]=CC(=O)OC[C@H](N)C(=O)O | inactive | inactive | inactive | inactive | inactive | inactive | inactive | inactive | inactive | inactive | inactive | – | – | – | inactive | inactive | inactive | inactive | inactive
16 | O=[N+]([O-])c1cc([As](=O)(O)O)ccc1O | inactive | inactive | inactive | inactive | inactive | inactive | inactive | inactive | inactive | inactive | inactive | – | – | – | inactive | inactive | inactive | inactive | inactive
17 | O=P1(N(CCCl)CCCl)NCCCO1 (centres undefined) | inactive | inactive | inactive | inactive | inactive | inactive | inactive | inactive | inactive | inactive | inactive | – | – | – | inactive | inactive | inactive | inactive | inactive

Reference: PubChem BioAssay (Tox21)
